A selection: hits, their analogues and other compounds. The true share with any hit is near 11%.
Sm TGR inh: blocks Schistosoma mansoni thioredoxin glutathione reductase; Q962Y6; purified TGR, DTNB reduction, TNB absorbance 405 nm; Potency, µM (series often up to 114 µM), inactives show at the highest dose activity change, negative = inhibition, most hits filed as inhibitors; hit rate 3% among 360,000; AID 485364; further: on the % scale 0 is the no-effect control and ±100 the full control effect; nearly all actives have a fitted effect of over 60% in size
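Kinetic colorimetric format: TGR-catalysed, NADPH-driven DTNB reduction monitored via TNB absorbance. Enzyme dispensed at 20 nM; compound exposure 15 min at room temperature before reaction start.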
Pf growth 48h: P. falciparum growth inhibition at 48 hours (one generation) | hit rate 5.9% among 310,000 | Potency, µM (doses to about 28.7 µM), for inactives: at the highest dose activity change, negative = inhibition, actives largely listed as inhibitors | P. falciparum luciferase growth in erythrocytes, 48 h | AID 504832; further: on the % scale 0 is the no-effect control and ±100 the full control effect
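Cell-based growth assay: transgenic P. falciparum expressing firefly luciferase, cultured in red cells within RPMI 1640 containing 0.5% w/v Albumax, 24 mM bicarbonate and gentamycin. A drop in luciferase activity indicates inhibition.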
Pf growth 96h: P. falciparum growth inhibition at 96 hours. P. falciparum luciferase reporter growth, 96 h. Potency, µM (highest dose often 28.7 µM), for inactives: at the highest dose activity change, negative = inhibition, usual class: inhibitors. hit rate 6.9% among 320,000; further: on the % scale 0 is the no-effect control and ±100 the full control effect
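Compounds incubated with erythrocytes infected by luciferase-expressing P. falciparum (2% hematocrit, 0.05% parasitemia final) for 96 hours, 37 C in 5% CO2. Growth inhibition scored as decreased luciferase luminescence.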
NS1 function inh: blocks influenza NS1 protein function. Potency, µM (top dose mostly 46.1 µM), for inactives: at the highest dose activity, positive = more growth. hit rate 0.4% among 270,000; calls by dose curve; further: actives are rising curves; nearly all actives have a fitted effect of over 50% in size
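In this qHTS, NS1 from influenza A is expressed in budding yeast, where it slows growth. Cells are switched from glucose to 2% galactose medium (pH 6.0, -URA), treated with compound, and growth recovery is read at OD600.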
AMA1-RON2 inh: disrupts binding of P. falciparum AMA1 to RON2; AlphaScreen AMA1-biotinylated RON2 peptide binding; Potency, µM (series often up to 58.2 µM), for inactives: at the top dose activity change, negative = inhibition, actives largely listed as inhibitors; hit rate 0.2% among 360,000;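 further: 0% = vehicle wells and -100% = peptide control; nearly all actives have a fitted effect of over 45% in size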
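AMA1 (3D7) with his tag at 25 nM final met compounds first, then biotinylated RON2 peptide at 25 nM; detection used donor plus acceptor beads, 10 µg/mL apiece, read by AlphaScreen after 30 min at room temperature.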
* marks the source's active call; other numbers are inactive results; u = inconclusive; x = no result shown; [ ] = another dose, or the depositor's remark. Unless noted, the call rests on the fitted dose curve; in most records, active means well fitted curve in the direction sought with a large enough effect; inconclusive means small, poorly fitted or top-dose-only effect, or another doubt; inactive means no such curve, though single readings can be large; an effect the other way counts as inactive or inconclusive. Potency means the concentration at half of the fitted maximal effect.

SMILES | Sm TGR inh | Pf growth 48h | Pf growth 96h | NS1 function inh | AMA1-RON2 inh
CCOc1cc2[nH]c(=O)n(CCCCCC(=O)NCc3ccco3)c(=O)c2cc1OCC | -2% | x | x | 4% | 3%
COC(=O)[C@@]12CCCCN1[C@H](c1ccc(-c3ccccc3)c(OC)c1)[C@H]1C(=O)N(C)C(=O)[C@H]12 | x | x | x | x | -15%
CCN1CCN(c2ccc(S(=O)(=O)N3CCCCC3)cc2NC(=O)COc2ccccc2)CC1 | -2% | 12µM* | u | x | -5%
COc1ccccc1NC(=O)C1CCCN(S(=O)(=O)c2cccc3nsnc23)C1 (stereo not given) | -11% | x | 3.3µM* | 4% | 0%
Cc1ccc(S(=O)(=O)N(C(=O)c2ccncc2)c2ccc(OC(=O)c3ccncc3)c3ccccc23)c(C)c1 | 18µM* | x | 9.3µM* | 0% | -10%
CC(=O)c1ccc(OCC(=O)OCc2cc(-c3ccco3)on2)cc1 | 50µM* | -11% | -6% | x | 7%[11.6 µM]
CN1C[C@@H]2C(c3ccc(Cl)nc3)C3(c4ccccc4)CC2(C3)[C@H]1c1ccccc1 (stereo not given in full) | u | 9.3µM* | 13µM* | 7% | -22%
Oc1ccccc1-c1nc(N2CCCC2)c2ccccc2n1 | 7% | x | 4.1µM* | -2% | 1%
C=CCn1c(SCn2nnc3ccccc3c2=O)nc2scc(-c3cccs3)c2c1=O | -1% | 14% | 2.9µM* | u | 0%
COc1ccc(COC(=O)C2=C(C)NC(=O)NC2c2ccc(OC)cc2)cc1 (stereo not given) | 4% | 7% | 32% | -2% | 1%
COc1cc(NC(=O)COC(=O)/C=C/c2ccc(Cl)cc2Cl)cc(OC)c1 | 1% | 6% | 0% | 5% | 12%[11.6 µM]
CCOc1ccc(C2C(C(=O)c3ccco3)=C(O)C(=O)N2CCCn2ccnc2)cc1OC (stereo not given) | -21% | 26% | 28% | 2% | -9%
CCSc1nc(NCCN(C)C)c2c3c(sc2n1)COC(C)(CC)C3 (stereo not given) | u | 3.3µM* | 12µM* | 2% | 3%
O=C(NC(Cc1cn(Cc2ccccc2)cn1)C(=O)O)OCC1c2ccccc2-c2ccccc21 (stereo not given) | x | x | x | x | 155%
COc1cccc(NC(=O)CN(C)C(=O)c2cc(-c3ccccc3)nn2-c2ccccc2)c1 | x | x | x | x | -18%
Cc1ccc(CNC(=O)c2ccc(N3CCC4(CC3)CC(c3ccccc3)=NO4)c(NC(=O)c3ccccc3)c2)cc1 | -3% | 4.7µM* | u | x | -2%
Cc1nc(N2CCCCC2)sc1C(=O)c1ccc(Cl)c([N+](=O)[O-])c1 | -30% | -1% | 56% | x | x
C/C=C/C=C\C(=O)Nc1cccc(C2=NOC3(C2)C[C@H](C(N)=O)N(C(=O)/C=C/C)C3)c1 (stereo not given in full) | 2.8µM* | 87% | 96% | 5% | u
Cc1ccc(-n2c(C)c([N+](=O)[O-])c3ccc(O)cc32)cc1 | 8.9µM* | u | u | 6% | x
Cc1ccccc1C(=O)Nc1nnc(S(=O)(=O)N(C)Cc2ccco2)s1 | 3.2µM* | 38% | u | 8% | -3%
CN(C)c1ccc(C2N3CC4(C)CN2CC(C)(C3)C4O)cc1 (stereo not given) | 2% | x | 4.7µM* | -92% | 92%
CCOc1ccc(N(C)S(=O)(=O)c2ccc(-c3ccc(=O)[nH]n3)s2)cc1 | u | -9% | 12µM* | 9% | 11%
CC(=O)c1ccc2c(c1)C1C(Cl)C(Sc3ccccc3[N+](=O)[O-])CC1C(C(=O)O)N2 (stereo not given) | u | -23% | 2.6µM* | 15% | -27%
COc1cc(C(C)=O)ccc1OCC(O)CN1CCN(c2cc(C)cc(C)c2)CC1 (stereo not given) | -31% | -16% | u | 1% | 7%
Cc1cccc(C)c1NC(=O)Cn1c(=O)n(Cc2ccc3c(c2)OCO3)c(=O)c2oc3ccccc3c21 | 3% | x | x | x | x
SMILES | Sm TGR inh | Pf growth 48h | Pf growth 96h | NS1 function inh | AMA1-RON2 inh
CCCCNc1nc(N(C)c2ccccc2)nc(-n2ccnc2)n1 | 8% | 17µM* | 0% | -151% | -12%
COc1ccccc1NC(=O)c1c(NCc2ccc(C)o2)sc2c1CCC(C)C2 (stereo not given) | 32µM* | x | x | x | x
O=C(NNc1cccc(Cl)n1)Nc1cccc(Cl)c1 | -23% | x | 13µM* | 4% | -4%
CCCNC(=O)c1cc2c3ccccc3n(C)c2s1 | 3% | u | u | -26% | -9%
CCc1ccc(/C=C(/C#N)c2nc(-c3ccc(C)cc3)cs2)cc1 | 0% | x | x | x | x
N#C/C(=N\Nc1ccc(Cl)cc1)C(=O)c1ccccc1 | -10% | 8% | x | -161% | -7%
Cc1cccc(NC(=O)NCCN2C(=O)C3C4C=CC(C4)C3C2=O)c1 (stereo not given) | 14% | x | 12µM* | -7% | -7%
C(=C/c1ccnc2nc(SC/C=C/c3ccccc3)nn12)/c1ccccc1 | -6% | u | 15µM* | 12% | 13%
COC(=O)c1[nH]c2ccccc2c1NC(=O)CN1CCN(c2cccc(OC)c2)C(C)C1 (stereo not given) | 4% | 9.3µM* | x | -45% | -28%
CSc1nc2c(c(=O)[nH]c(=O)n2C)n1Cc1ccccc1Cl | -16% | -13% | 5.2µM* | -3% | -2%
COc1ccc(N(CC(=O)NCc2ccc3c(c2)OCO3)C(=O)CCC(=O)Nc2ccccn2)cc1 | 3% | 12% | 54% | 7% | -3%
CC(C)CNC(=O)COC(=O)c1c2c(nc3ccccc13)/C(=C\c1cccs1)CC2 | x | x | x | x | 12%
CCN(CC)CC(=O)N1c2ccccc2CCc2ccc(NC(=O)c3cc(OC)c(OC)c(OC)c3)cc21 | -24% | 12µM* | 9.3µM* | 1% | -10%
COC(=O)c1cccc(S(=O)(=O)N(Cc2ccco2)Cc2cc3cc(OC)ccc3[nH]c2=O)c1 | 28µM* | x | -26% | 10% | -10%
O=C(Nc1ccc2ccccc2c1)c1cn(-c2ccccc2)nc1-c1cccs1 | 8% | u | 13µM* | 8% | 9%
Cc1nonc1CC(=O)NC1CCCc2c1cnn2-c1ccc(F)cc1F (stereo not given) | -5% | 4% | 15% | 4% | 5%
CCOC(=O)C1(CCCc2ccccc2)CCN(C(=O)CN2CCOC2=O)CC1 | -2% | 11% | 15µM* | -4% | 3%
CC(C)CC(=O)Nc1ccnn1C1CCN(C(=O)c2ccc(F)cc2Cl)CC1 | 4% | 0% | -3% | 6% | -9%
Cc1cc(C)n(-c2nc3ccccc3nc2N2CCN(c3cccc(C)c3C)CC2)n1 | -3% | x | x | x | x
C#Cc1ccc([C@@H]2C=C(C(=O)N3CCN(Cc4ccccc4)CC3)O[C@H](OCCCCO)C2)cc1 | 13µM* | u | u | -6% | x
O=C(CSc1nc(=O)n(CCCN2CCOCC2)c2c1CCC2)Nc1ccccc1F | 0% | 12% | 12% | x | -3%
CCOC(=O)c1cccc(NC(=O)c2c(NCc3ccccc3)[nH]c(=O)[nH]c2=O)c1 | x | x | x | x | 9%
Cc1cc(C(=O)COC(=O)c2ccc3c(c2)OCO3)c(C)n1CC1CCCO1 (stereo not given) | -4% | 281% | 331% | -1% | 2%

Source: PubChem
